Six1-Eya2 blk: inhibitors of human Six1/Eya2 interaction. AID 651725. AlphaScreen GST-Six1/His-Eya2 binding, biochemical; active compounds read low. activity change, % (test concentration not listed). hit rate 0.56% among 360,000. Q15475+O00167; in the data active = activity change below about -65%; inconclusive = mostly about -30% to -63%; also: % is scaled to controls: 0 for no effect and ±100 for the full control effect
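AlphaScreen with GST-Six1 and His-Eya2 (5X mix: 250 nM and 500 nM), glutathione donor and nickel acceptor beads; buffer 50 mM Tris pH 8.0, 300 mM NaCl, 1 mM TCEP; 1 h at 37 C in the dark.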
G9a inh: inhibitors of human histone lysine methyltransferase G9a; Q96KQ7; G9a H3K9 monomethylation, AlphaScreen, 2 h; Potency, µM (series often up to 102 µM), without a hit: at the highest dose activity, negative = inhibition, actives largely listed as inhibitors; hit rate 8.8% among 350,000; AID 504332; also: potency is read from the fitted curve at half-maximal effect; % is scaled to controls: 0 for no effect and ±100 for the full control effect; nearly all actives have a fitted effect of over 75% in size
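Signal arises when biotinylated H3K9 peptide, once monomethylated, bridges streptavidin donor and antibody-captured acceptor beads. Enzyme at 20 nM was preincubated 15 min with test compounds; peptide 500 nM and SAM 20 uM then reacted for 2 h.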
BAZ2B block: BAZ2B (human) inhibition | Q9UIF8 | AlphaScreen BAZ2B-H3K14Ac peptide displacement | Potency, µM (highest dose often 114 µM), inactives show at the top dose activity change, negative = inhibition, most hits filed as inhibitors | hit rate 4.4% among 360,000; also: potency is read from the fitted curve at half-maximal effect; % is scaled to controls: 0 for no effect and ±100 for the full control effect; nearly all actives have a fitted effect of over 60% in size
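BAZ2B (50 nM) with biotin-H3(5-23)K14Ac peptide (50 nM) in PBS pH 7.4, 0.01% Tween-20, preformed 30 min, then compound 30 min at room temperature; top concentration 110uM. AlphaScreen streptavidin donor/nickel chelate acceptor beads (10 ug/mL final), 20 min dark, signal read.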
HP1b chromo inh: inhibitors of HP1-beta chromodomain binding to methylated histone tails | Potency, µM (titrated, usually from 114 µM), for inactives: top-dose activity change, negative = inhibition, actives largely listed as inhibitors | P83916 | AlphaScreen HP1-beta / biotin-H3K9me3 peptide binding | hit rate 0.56% among 390,000 | AID 540317; also: potency is read from the fitted curve at half-maximal effect; nearly all actives have a fitted effect of over 70% in size
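Compound inhibition of the preformed complex between 50 nM HP1-beta and 50 nM biotinylated H3K9me3 peptide was read by AlphaScreen. Buffer was PBS pH 7.4 with 0.01% Tween-20. Incubations ran 30 min at room temperature, with 10 ug/mL donor/acceptor beads.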
CtBP-E1A blk: blocks the CtBP interaction with E1A | activity change, % (no concentration beside the values) | AlphaScreen GST-E1A/His-CtBP binding, 1536-well; active compounds read low | AID 651724 | hit rate 0.49% among 340,000; in the data active = activity change below about -65%; inconclusive = mostly about -30% to -63%; also: % is scaled to controls: 0 for no effect and ±100 for the full control effect
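Protein mix (5X: 125 nM each GST-E1A, His-CtBP) was incubated with pinned compound 2 h at 37 deg C in dark, in 50 mM Tris pH 8.0 buffer with 300 mM NaCl. Glutathione donor and nickel acceptor beads followed; AlphaScreen signal read after 1 h.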
JMJD2A Tudor inh: inhibitors of human JMJD2A Tudor domain | hit rate 4.4% among 390,000 | AlphaScreen JMJD2A-Tudor / H3K4me3 peptide binding | O75164 | Potency, µM (titrated, usually from 114 µM), without a hit: at the highest dose activity change, negative = inhibition, actives largely listed as inhibitors | AID 504339; also: potency is read from the fitted curve at half-maximal effect; % is scaled to controls: 0 for no effect and ±100 for the full control effect; nearly all actives have a fitted effect of over 50% in size
* marks the source's active call; other numbers are inactive results; ? = inconclusive; / = not tested or not shown; ! = not confirmed by another sample; [ ] = remark or other dose. Hits are enriched below; roughly 10% of the tested compounds scored in any of these assays. Unless noted, calls follow the shape of the dose curve; as a rule, active = well fitted inhibition curve with a large enough effect; inconclusive = small, poorly fitted or top-dose-only effect; inactive = no such curve, though single readings can be large or run the other way.

SMILES	Six1-Eya2 blk	G9a inh	BAZ2B block	HP1b chromo inh	CtBP-E1A blk	JMJD2A Tudor inh
COc1ccc(-c2cc(C(=O)Nc3ccc(S(=O)(=O)Nc4onc(C)c4C)cc3)c3ccccc3n2)cc1	-18	50µM*	?	-12%[57 µM]	/	?
CC(=O)Nc1sc(N/N=C\c2ccco2)nc1-c1cccs1	4	5.6µM*	?	14µM*	-6	?
O=C(O)c1ccc(N2C(=O)CC(N3CCN(c4cccc(Cl)c4)CC3)C2=O)cc1 (stereo not drawn)	-3	11%[0.501 µM]	5%	54%	/	-9%
CCc1nc2c(OCc3cccc(OC)c3)cccn2c1N(C)C(=O)c1ccc(OC)cc1	-6	/	/	/	-1	/
FC(F)(F)C1=NNC(c2ccc3ccccc3c2)=NN1	1	/	/	/	-16	/
CCOCc1cc(CN2CCN(c3cccc(C(F)(F)F)c3)CC2)c(O)c2ncccc12	/	-16%[59 µM]	28µM*	21%	/	56µM*
Nc1c(C(=O)Nc2ccc(Cl)c(C(F)(F)F)c2)sc2nc(-c3ccncc3)ccc12	/	-9%[59 µM]	2%	32%	/	-15%
CCCN(CCC)S(=O)(=O)c1cc(Br)cc2c1N(C(=O)CC)CC2	21	50µM*	13%	60%	0	12%[57.1 µM]
CC(=C/c1ccccc1)/C=N/NC(=O)c1cccs1	-4	-3%	-3%	28%	1	-18%
CCCCN(C)C(=O)C1CCN(CCCc2ccccc2)CC1	5	?	56µM*	?	-1	8.9µM*
CC1(C(=O)N/N=C/c2c(F)c(F)c(F)c(F)c2F)CC1(Cl)Cl (stereo not drawn)	-3	/	/	6%	-2	-5%
O=S(=O)(Nc1ccc(Cl)cc1)c1cccc(S(=O)(=O)c2ccc(Cl)c(Cl)c2)c1	/	1%[59 µM]	-22%	32%	/	-6%
CNC(=O)c1ccc(Nc2nnc(-c3ccc(C)c(S(=O)(=O)N4CCOCC4)c3)c3ccccc23)cc1	/	-38%[59 µM]	0%	31%	/	-26%
O=C(NCc1ccccc1)c1cccc(OCC(=O)N2CCN(C(=O)c3ccco3)CC2)c1	-3	8.9µM*	?	0%	1	40µM*
CN1CCN(c2nc3cc(C(F)(F)F)ccc3n3cccc23)CC1	-13	24µM*	/	-4%	?	?
CC(=O)N1CCn2c3c(c(=O)c4cc(C)ccc42)CCC31 (stereo not drawn)	-12	?	-7%	36%	-6	-16%
CC(C(=O)Nc1ccc2c(c1)OCO2)N1CCC(N2CCCCC2)CC1 (stereo not drawn)	0	?	50µM*	-26%	/	25µM*
Cc1cc(C(=O)O)ccc1-c1ccc(/C=C2\SC(=O)N(CC(=O)Nc3ccc4c(c3)OCO4)C2=O)o1	/	-1%[0.501 µM]	18µM*	/	/	/
C=CCc1ccc(OCCCCN2CCC(C)CC2)c(OC)c1	-3	?	?	-24%	-11	2.8µM*
OCc1cc(C(O)CNCCCCCCOCCCCc2ccccc2)ccc1O (stereo not drawn)	-9	35µM*!	-2%	8%	-20	-24%
OCCN(Cc1ccccc1)Cc1ccc(C(F)(F)F)cc1	6	28µM*	?	16µM*	6	7.9µM*
O=C(Nc1cccc(S(=O)(=O)N2CCCCC2)c1)c1ccccn1	-4	5.6µM*	?	-3%	-7	?
Cc1ccc(C(=O)OC2=C(C(=O)c3ccccc3)N(C)S(=O)(=O)c3ccccc32)cc1	/	?	-20%	-5%	/	?
COc1ccc(-c2csc(NC(=O)CSc3nc(C)nc4sc(C(=O)O)c(C)c34)n2)cc1	-15	/	50µM*	22µM*	-9	22µM*
O=C(CN(CCc1ccccc1)C(=O)CNS(=O)(=O)c1ccccc1)NCc1ccco1	-9	23%[59 µM]	1%	-15%	-3	-7%[11.4 µM]
SMILES	Six1-Eya2 blk	G9a inh	BAZ2B block	HP1b chromo inh	CtBP-E1A blk	JMJD2A Tudor inh
CCN1CCCC1CNC(=O)c1cc(OC)c(OC)c(OC)c1 (stereo not drawn)	3	-5%[59 µM]	11%	29%	-1	5%
Cc1nc(-c2ccc(C)c(S(=O)(=O)N3CCC(C(=O)NCc4ccc(Cl)cc4)CC3)c2)no1	/	9%[59 µM]	4%	38%	/	0%
COc1cccc(C(=O)Nc2nc3nc(C)c(C)c(=O)n3[nH]2)c1	/	?	?	19%	/	89µM*
CCN(CC)N=Nc1ccc(C(=O)O)cc1	26	2µM*	1%	40%	0	-2%
COc1ccc(-n2c(=S)[nH]c3ccccc32)cc1	-1	3.5µM*	?	3%	-4	40µM*
CCC1(C)N([O-])C(C)=C(c2ccccc2)[N+]1=O (stereo not drawn)	7	-3%[12.7 µM]	2%	30%	13	-8%
O=C(Cc1ccc(-c2ccccc2)cc1)OCC(=O)N1CCCC1=O	-2	8%	3%	39%	-1	1%
COc1ccc(C(=O)C2CCCN(Cc3ccc4nonc4c3)C2)cc1OC (stereo not drawn)	1	-45%	-13%	23%	-5	-20%
CCCc1cc(=O)n2[nH]c(NCc3ccccc3OC)nc2n1	/	?	-9%	15%	/	-2%
O=C(CSc1nnc(-c2cccnc2)n1Cc1ccco1)c1ccc2ccccc2c1	-7	50µM*	0%	-2%	-17	-33%
CCOC(=O)/C(N=Nc1c(C)n(C)n(-c2ccccc2)c1=O)=C(\C)O	-28	8%	1%	48%	-28	14%[57.1 µM]
Cc1ccc(-c2csc3ncnc(SCc4ccc(C(=O)O)cc4)c23)cc1	-17	/	50µM*	17%	2	?
COc1cc(-c2cc(C(=O)NCc3ccco3)c3ccccc3n2)cc(OC)c1OC	0	50µM*	-35%	10%	-1	-28%
COc1ccc(CNC(=O)Cn2cc(C(F)(F)F)ccc2=O)cc1	5	50µM*	12%	16%	7	-11%
O=C(CC1C(=O)NCCN1CC1CCCCC1)NCc1cc(F)ccc1F (stereo not drawn)	1	/	-3%	-13%	8	11µM*
N#Cc1ccc(C(=O)Nc2nnc(-c3ccco3)o2)cc1	-3	-30%	18µM*	35%	-10	79µM*
O=[N+]([O-])c1ccc(CNc2cccc(Cl)c2)s1	-17	45µM*	?	-11%	0	?
Fc1ccccc1/C=N/n1c(C2CCCCC2)n[nH]c1=S	-4	25µM*	2%	-13%	9	40µM*
Cc1n[nH]c(C)c1S(=O)(=O)N(CC(=O)Nc1ccc2c(c1)OCCO2)c1ccc(C(C)C)cc1	-8	?	25%	38%	-2	-7%
CCc1ccc(N(CC(=O)NC(C)C)C(=O)CCC(=O)Nc2ccccn2)cc1	7	/	1%	34%	4	-6%

Compound activity: PubChem BioAssay, National Center for Advancing Translational Sciences (NCATS)
